Among all 310,000 compounds or so, about 14,000 (4.5%) showed an effect of 50% or more. Effects have a minus sign here. Shown is part of a subset that was picked to be rich in strong results.
What follows are compounds tested against human ether-à-go-go-related gene (hERG) potassium channel (human, UniProt Q12809) (assay: primary screen, population patch clamp on CHO cells stably expressing hERG; higher = less effect of the substance).
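Note: peak tail current of the secondary pulse compared with the same well before compound.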

Sequence of human ether-à-go-go-related gene (hERG) potassium channel (Q12809 whole entry, looked up): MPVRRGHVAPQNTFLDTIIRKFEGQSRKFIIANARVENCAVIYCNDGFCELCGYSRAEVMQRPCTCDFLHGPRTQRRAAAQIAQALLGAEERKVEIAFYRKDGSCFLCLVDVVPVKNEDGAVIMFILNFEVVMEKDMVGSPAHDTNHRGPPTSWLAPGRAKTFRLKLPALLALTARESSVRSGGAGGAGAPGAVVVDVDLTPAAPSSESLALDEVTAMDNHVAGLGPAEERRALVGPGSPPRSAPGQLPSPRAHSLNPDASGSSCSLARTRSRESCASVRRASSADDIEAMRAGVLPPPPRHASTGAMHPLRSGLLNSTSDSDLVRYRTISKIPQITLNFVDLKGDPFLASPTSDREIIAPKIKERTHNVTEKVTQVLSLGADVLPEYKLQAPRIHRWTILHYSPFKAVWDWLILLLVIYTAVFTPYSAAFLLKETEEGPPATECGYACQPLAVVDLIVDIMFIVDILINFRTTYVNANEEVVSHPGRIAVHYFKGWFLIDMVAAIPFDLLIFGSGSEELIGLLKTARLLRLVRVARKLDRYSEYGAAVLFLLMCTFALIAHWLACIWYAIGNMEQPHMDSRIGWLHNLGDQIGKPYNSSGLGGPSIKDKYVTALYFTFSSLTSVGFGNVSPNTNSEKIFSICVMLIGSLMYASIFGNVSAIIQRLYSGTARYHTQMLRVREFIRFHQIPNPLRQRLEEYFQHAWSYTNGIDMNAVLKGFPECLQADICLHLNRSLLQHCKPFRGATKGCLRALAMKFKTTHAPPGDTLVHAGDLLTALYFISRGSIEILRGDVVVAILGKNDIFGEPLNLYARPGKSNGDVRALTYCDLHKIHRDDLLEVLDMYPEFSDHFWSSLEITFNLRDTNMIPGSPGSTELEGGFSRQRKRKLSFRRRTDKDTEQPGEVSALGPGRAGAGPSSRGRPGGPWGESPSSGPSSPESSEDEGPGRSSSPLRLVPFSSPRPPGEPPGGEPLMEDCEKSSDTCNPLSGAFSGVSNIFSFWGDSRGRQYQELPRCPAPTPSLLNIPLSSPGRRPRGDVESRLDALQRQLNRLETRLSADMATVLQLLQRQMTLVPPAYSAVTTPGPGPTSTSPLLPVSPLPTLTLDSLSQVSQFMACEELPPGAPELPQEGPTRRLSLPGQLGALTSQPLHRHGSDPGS

| Structure (SMILES) | hERG current change (%, negative = inhibition) at 10uM |
| --- | --- |
| CCC1=NN2C(=N)/C(=C\c3cccn3-c3ccc(C)c(C)c3)C(=O)N=C2S1 | -6.32% |
| CCc1cc(=O)[nH]c(SCCC(F)=C(F)F)n1 | 27.7% |
| O=C(OC(C(=O)NCc1ccco1)c1ccc(Cl)cc1)c1cccs1 (centres unmarked) | 17.6% |
| CCc1cccc(NC(=O)C2CCCN(S(=O)(=O)c3cccnc3)C2)c1 (centres unmarked) | -5.51% |
| COc1ccccc1CC(=O)N1CCN(c2cccc(C(F)(F)F)c2)CC1 | -9.71% |
| COc1cccc(N2CCN(C(=O)Nc3ccc4c(c3)NC(=O)CO4)CC2)c1 | -75.8% |
| C/C(Cn1nc([N+](=O)[O-])cc1C)=N\NC(=O)COc1ccc(Cl)cc1Cl | -66.3% |
| COc1cc(OC)c2c(-c3ccccc3)cc(=O)oc2c1C(CCN1CCCC1)c1ccc2c(c1)OCO2 (centres unmarked) | -46.9% |
| O=C(NCCCn1ccnc1)/C(=C/c1ccc(F)cc1)NC(=O)c1ccccc1 | -75.6% |
| O=S(=O)(Nc1ccc(Cl)nn1)c1ccccc1 | 12.7% |
| CSc1ccc(CNC2CC2)cc1.Cl | -7.3% |
| CCCN(CC(=O)Nc1ccccc1OC)C(=O)c1cc(-c2cccs2)nn1-c1ccccc1 | -9.02% |
| Cc1ccc(/C=C2\SC(=S)N(c3cccnc3)C2=O)o1 | 6.67% |
| CCCOc1ccc(C(=O)C(CN2CCCC2)c2ccccc2)cc1.Cl (centres unmarked) | -65.8% |
| CC(=O)Nc1cccc(OCC(=O)NS(=O)(=O)c2ccc(C)cc2)c1 | 1.18% |
| CCC1CCCCN1C(=S)NCc1ccccc1 (centres unmarked) | -1.29% |
| O=C(COC(=O)c1ccc(O)cc1O)Nc1cc(-c2ccccc2)nn1-c1ccccc1 | -9.42% |
| O=C1CC(C(=O)NC2CCCCC2)C2(CCCCC2)O1 (centres unmarked) | -1.23% |
| Cc1ccc(NC(=S)N2CCN(Cc3ccc4c(c3)OCO4)CC2)c(C)c1 | -1.01% |
| CCC(=O)N(CC)c1nc(-c2cc(OC)ccc2OC)cs1 | 15% |
| O=C(NCCCn1ccnc1)/C(=C/c1ccc(Cl)cc1)NC(=O)c1ccccc1 | -74.7% |

| Structure (SMILES) | hERG current change (%, negative = inhibition) at 10uM |
| --- | --- |
| Fc1ccc(C2c3cccn3CCN2C(=S)Nc2cccc(F)c2)cc1 (centres unmarked) | 6.02% |
| CC(C)CN(C(=O)c1ccc([N+](=O)[O-])s1)c1c(N)n(Cc2ccccc2)c(=O)[nH]c1=O | 10.3% |
| COc1ccccc1NS(=O)(=O)c1cccc(C(=O)N/N=C/c2ccc(N3CCOCC3)cc2)c1 | -8.32% |
| COc1ccc2c(=O)cc(-c3cccnc3)oc2c1OC | 8.9% |
| CCC1(c2ccc(F)cc2)NC(=O)N(CC(=O)N2c3ccccc3CC2C)C1=O (centres unmarked) | -12.9% |
| O=C(O)C(=O)O.O=[N+]([O-])c1ccc(S(=O)(=O)N(CCCN2CCOCC2)Cc2cccs2)cc1 | -70.6% |
| COC(=O)c1cc(NC(=S)NCc2ccc(Cl)cc2)cc(C(=O)OC)c1 | -20.6% |
| O=C(Nc1ccc(N2CCCCC2)c(Cl)c1)c1ccc2c(c1)OCCO2 | -1.06% |
| O=C(NCC1CCCO1)C(c1cccs1)N(Cc1cccs1)C(=O)c1ccc(-c2ccccc2)[nH]1 (centres unmarked) | 7.78% |
| C(=N\N1CCOCC1)/c1ccsc1.O=P(O)(O)O | 18.8% |
| Cc1ccc(S(=O)(=O)N2CCOCC2)cc1C(=O)N(C)CCOc1ccc(Cl)cc1 | -64% |
| Cc1c(CN2CCC(n3nccc3NC(=O)c3cccc(F)c3)CC2)cnn1C | 9% |
| CC(C(=O)Nc1ccccc1Br)c1ccc([N+](=O)[O-])cc1 (centres unmarked) | -35.5% |
| CCOc1ccc(N(CC(=O)NCc2ccc(Cl)cc2)S(=O)(=O)c2ccccc2)cc1 | 20.4% |
| CCOc1cc(N2CCOCC2)c(OCC)cc1NC(=O)c1oc2ccccc2c1C | 18.6% |
| CCOC(=O)N1CCC(N2Cc3cccc(C(=O)NC(C)c4ccc5c(c4)OCCO5)c3C2=O)CC1 (centres unmarked) | -67.5% |
| O=C(CCN1C(=O)c2ccccc2C1=O)NCCCn1ccnc1 | 11.3% |
| O=C(NC(CO)Cc1ccccc1)c1ccccc1 (centres unmarked) | -10.5% |
| CC1(CCC#N)N=C(SCCC#N)N(c2ccccc2)C1=O (centres unmarked) | 2.7% |
| CN(C/N=C(\N)N[N+](=O)[O-])S(=O)(=O)c1ccccc1 | 19.4% |
| CSc1ccc(S(=O)(=O)NCC(=O)OCC(=O)N2CCCCC2C)cc1[N+](=O)[O-] (centres unmarked) | 4.74% |

| Structure (SMILES) | hERG current change (%, negative = inhibition) at 10uM |
| --- | --- |
| CCc1cc2c(=O)n(Cc3ccccc3)c(SC3CCOC3=O)nc2s1 (centres unmarked) | -80.4% |
| CC(C)c1ccc(S(=O)(=O)N2CCN(CC(=O)Nc3ccc4c(c3)OCO4)CC2)cc1 | -13.9% |
| O=C(C[n+]1cc(-c2ccc(Cl)cc2)n2c1CCCCC2)c1ccccc1.[Br-] | -12.5% |
| CCN(C(=O)COC(=O)c1ccccc1NC(=O)c1ccco1)C1CCS(=O)(=O)C1 (centres unmarked) | -72.1% |
| CCCCNC(=O)c1ccc2c(c1)N(CC)C(=O)CS2 | -2.74% |
| CCn1c(SCC(=O)Nc2ccc3c(c2)OCCO3)nnc1-c1ccncc1 | 0.979% |
| CCCn1c2c(c(O)c(C(=O)NCc3ccccc3)c1=O)CCCC2 | 17% |
| Cc1c(C)c2ccc(OCC(=O)N3CCN(c4ccccc4)CC3)cc2oc1=O | -36.1% |
| O=C(NCC(=O)N(c1ccc(F)cc1)C(C(=O)NC1CCCC1)c1cccnc1)c1cccs1 (centres unmarked) | 7.21% |
| COc1ccc(CNc2nc(SCC(=O)NCc3ccco3)nc3ccccc23)cc1 | -68.9% |
| CSCC[C@H](NC(=O)N1CCn2c1nc1ccccc12)C(=O)NCc1ccco1 | -19.1% |
| Cc1ccc(-c2nnn(CC(=O)N(Cc3ccco3)C(C(=O)NC(C)(C)C)c3cccs3)n2)o1 (centres unmarked) | -19.2% |
| CN(Cc1ccc(F)cc1)C(=O)c1cccc(OCc2ccccc2)c1 | -16.9% |
| CC1CC(C)CN(S(=O)(=O)c2ccc(NC(=O)C3CC(=O)N(Cc4ccccc4)C3)cc2)C1 (centres unmarked) | 17.3% |
| CCOc1ccc(-c2n[nH]c(C)c2Oc2ccc(OC)cc2)c(O)c1 | -6.31% |
| Cn1c(O)c(/C=C2\C=NN=C2c2ccccc2)sc1=S | 0.793% |
| CCOC(=O)CSc1nc(NCc2ccco2)c2ccccc2n1 | -56.1% |
| CC(C)c1ccc(N(CC(=O)NCC2CCCO2)C(=O)Cn2nnc(-c3cccs3)n2)cc1 (centres unmarked) | -42.5% |
| CCN(Cc1ccncc1)Cc1ccc(OC)cc1OC.O=C(O)C(=O)O | -51.4% |
| O=S(=O)(c1cccc(C(F)(F)F)c1)N1CCN(C(=S)NCc2ccco2)CC1 | -5.8% |

From PMC4336329 (PLoS ONE, 2015)
